Source: PubChem BioAssay (EPA / NIEHS)
Records with an inconclusive call do not appear. Activity calls are given as the source filed them. Rule for the calls: active = hit-call score of the fitted dose curve at least 0.9, where 1 is the maximum; inconclusive = response in the unintended direction; inactive = score below 0.9.

Assay: Tanguay_ZF_120hpf_ActivityScore_legacy: (Legacy) Oregon State University Tanguay Lab 120 Hour Post-fertilization zebrafish Assay Score for Activity (AID 2283742);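 for AC50: dechorionated Tropical 5D wild-type zebrafish embryos held singly per well; static exposure from 6 hpf until 120 hpf at 28 °C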
How it was run: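 Dechorionated Tropical 5D embryos, one per well from 6 hpf, statically exposed to 120 hpf at 28 °C in 0.64% DMSO. Mortality and malformations scored binary by brightfield microscopy; activity score combines 18 endpoints, fitted positively versus DMSO.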

| SMILES | outcome | AC50 |
| --- | --- | --- |
| N#Cc1c(Cl)cccc1Cl | inactive |  |
| COC(=O)c1c(C(F)F)nc(C(F)(F)F)c(C2=NCCS2)c1CC(C)C | inactive |  |
| Clc1cccc(C(Cl)(Cl)Cl)n1 | inactive |  |
| CC(C)Oc1cccc(NC(=O)c2ccccc2C(F)(F)F)c1 |  | 34.2 µM (active) |
| CCCCC(C#N)(Cn1cncn1)c1ccc(Cl)cc1 (stereo not drawn) | inactive |  |
| CC(C)N1C(=O)N(c2ccccc2)CSC1=NC(C)(C)C | inactive |  |
| C=C(C)CN(CC)c1c([N+](=O)[O-])cc(C(F)(F)F)cc1[N+](=O)[O-] | inactive |  |
| COP(=O)(OC)O/C(C)=C/C(=O)N(C)C | inactive |  |
| Nc1c(Cl)c(F)nc(OCC(=O)O)c1Cl | inactive |  |
| CO/N=C(/C1=NOCCO1)c1ccccc1Oc1ncnc(Oc2ccccc2Cl)c1F |  | 3.17 µM (active) |
| CC1(C)CON(Cc2ccccc2Cl)C1=O | inactive |  |
| Cc1cc(C)nc(Nc2ccccc2)n1 | inactive |  |
| Cn1c(-c2ccccc2)cc(-c2ccccc2)[n+]1C | inactive |  |
| CCCCC(O)(Cn1cncn1)c1ccc(Cl)cc1Cl (stereo not drawn) | inactive |  |
| CCC(C)n1c(=O)[nH]c(C)c(Br)c1=O (stereo not drawn) | inactive |  |
| CCSC(=O)N1CCCCCC1 | inactive |  |
| CC(C)(C)C(=O)C(Oc1ccc(Cl)cc1)n1cncn1 (stereo not drawn) |  | 33.6 µM (active) |
| Nc1cnn(-c2ccccc2)c(=O)c1Cl | inactive |  |

| SMILES | outcome | AC50 |
| --- | --- | --- |
| CC1(C)C(C(=O)OC(C#N)c2cccc(Oc3ccccc3)c2)C1(C)C (stereo not drawn) | inactive |  |
| CC(C)N1C(=O)c2ccccc2NS1(=O)=O | inactive |  |
| CC(C)Nc1nc(Cl)nc(NC(C)C)n1 | inactive |  |
| O=C1C2CC=CCC2C(=O)N1SC(Cl)(Cl)Cl (stereo not drawn) |  | 43.5 µM (active) |
| CCCCOCN(C(=O)CCl)c1c(CC)cccc1CC | inactive |  |
| CCOc1cc(C(C)(C)C)ccc1C1COC(c2c(F)cccc2F)=N1 (stereo not drawn) | inactive |  |
| COc1cc(Cl)c(OC)cc1Cl | inactive |  |
| CS(=O)(=O)c1cc(C(F)(F)F)ccc1C(=O)c1cnoc1C1CC1 | inactive |  |
| OC(c1ccc(Cl)cc1)(c1ccc(Cl)cc1)C(Cl)(Cl)Cl | inactive |  |
| O=C(O)c1c(Cl)ccc2cc(Cl)cnc12 | inactive |  |
| CCCC(=NOCC)C1=C(O)CC(CC(C)SCC)CC1=O (stereo not drawn) | inactive |  |
| CCOC(=O)C(C)OC(=O)c1cc(Oc2ccc(C(F)(F)F)cc2Cl)ccc1[N+](=O)[O-] (stereo not drawn) | inactive |  |
| CNC(=O)Oc1cccc2ccccc12 | inactive |  |
| COC(=O)N(C(=O)N1CO[C@@]2(C(=O)OC)Cc3cc(Cl)ccc3C2=N1)c1ccc(OC(F)(F)F)cc1 | inactive |  |
| CN=C=S | inactive |  |
| Nc1c(Cl)c(Cl)nc(C(=O)O)c1Cl | inactive |  |
| CN/C(=N\[N+](=O)[O-])NCc1cnc(Cl)s1 | inactive |  |
| CCCN(CC)CC1COC2(CCC(C(C)(C)C)CC2)O1 (stereo not drawn) | inactive |  |

Assay: ACEA_AR_agonist_AUC_viability: ACEA Biosciences xCELLigence Real-Time Cell Analysis on Androgen Receptor Agonism for Viability (AID 2283775);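 for AC50: viability read 80 hours after compound addition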
How it was run: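 Real-time impedance tracking of 22Rv1 growth, readings every 5 min for 5 h then hourly; area-under-curve viability endpoint at 80 hours, relative to DMSO. Compounds at eight concentrations, 1:4 steps, top 100 uM, n = 2.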

| SMILES | outcome | AC50 |
| --- | --- | --- |
| COC(=O)c1c(C(F)F)nc(C(F)(F)F)c(C2=NCCS2)c1CC(C)C | inactive |  |
| CC(C)N1C(=O)N(c2ccccc2)CSC1=NC(C)(C)C |  | 28.9 µM (active) |
| COP(=O)(OC)O/C(C)=C/C(=O)N(C)C | inactive |  |
| CO/N=C(/C1=NOCCO1)c1ccccc1Oc1ncnc(Oc2ccccc2Cl)c1F |  | 43 µM (active) |
| CCCCC(O)(Cn1cncn1)c1ccc(Cl)cc1Cl (stereo not drawn) |  | 69.8 µM (active) |
| CC(C)(C)C(=O)C(Oc1ccc(Cl)cc1)n1cncn1 (stereo not drawn) | inactive |  |
| CC1(C)C(C(=O)OC(C#N)c2cccc(Oc3ccccc3)c2)C1(C)C (stereo not drawn) |  | 50 µM (active) |
| CC(C)N1C(=O)c2ccccc2NS1(=O)=O | inactive |  |
| CCOc1cc(C(C)(C)C)ccc1C1COC(c2c(F)cccc2F)=N1 (stereo not drawn) |  | 24 µM (active) |
| CCOC(=O)C(C)OC(=O)c1cc(Oc2ccc(C(F)(F)F)cc2Cl)ccc1[N+](=O)[O-] (stereo not drawn) |  | 74 µM (active) |
| COC(=O)N(C(=O)N1CO[C@@]2(C(=O)OC)Cc3cc(Cl)ccc3C2=N1)c1ccc(OC(F)(F)F)cc1 |  | 18.3 µM (active) |

Assay: ACEA_AR_antagonist_AUC_viability: ACEA Biosciences xCELLigence Real-Time Cell Analysis on Androgen Receptor Antagonism for Viability (AID 2283776);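 note: 22Rv1 human prostate cancer cells growing on impedance electrode plates; hits lower the growth signal relative to DMSO meaning cytotoxicity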
How it was run: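 22Rv1 prostate cells, continuous dosing up to 100 uM final (0.5% DMSO max), duplicate plates. Growth measured by impedance; AUC at 80 h, loss of signal vs DMSO.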

| SMILES | outcome | AC50 |
| --- | --- | --- |
| N#Cc1c(Cl)cccc1Cl | inactive |  |
| COC(=O)c1c(C(F)F)nc(C(F)(F)F)c(C2=NCCS2)c1CC(C)C | inactive |  |
| Clc1cccc(C(Cl)(Cl)Cl)n1 | inactive |  |
| CC(C)Oc1cccc(NC(=O)c2ccccc2C(F)(F)F)c1 | inactive |  |
| CCCCC(C#N)(Cn1cncn1)c1ccc(Cl)cc1 (stereo not drawn) |  | 79 µM (active) |
| CC(C)N1C(=O)N(c2ccccc2)CSC1=NC(C)(C)C |  | 50 µM (active) |
| C=C(C)CN(CC)c1c([N+](=O)[O-])cc(C(F)(F)F)cc1[N+](=O)[O-] |  | 50 µM (active) |
| COP(=O)(OC)O/C(C)=C/C(=O)N(C)C | inactive |  |
| Nc1c(Cl)c(F)nc(OCC(=O)O)c1Cl | inactive |  |
| CO/N=C(/C1=NOCCO1)c1ccccc1Oc1ncnc(Oc2ccccc2Cl)c1F |  | 55.5 µM (active) |
| CC1(C)CON(Cc2ccccc2Cl)C1=O |  | 18.6 µM (active) |
| Cc1cc(C)nc(Nc2ccccc2)n1 | inactive |  |
| Cn1c(-c2ccccc2)cc(-c2ccccc2)[n+]1C |  | 41.7 µM (active) |
| CCCCC(O)(Cn1cncn1)c1ccc(Cl)cc1Cl (stereo not drawn) |  | 50 µM (active) |
| CCC(C)n1c(=O)[nH]c(C)c(Br)c1=O (stereo not drawn) | inactive |  |
| CCSC(=O)N1CCCCCC1 | inactive |  |
| CC(C)(C)C(=O)C(Oc1ccc(Cl)cc1)n1cncn1 (stereo not drawn) | inactive |  |
| Nc1cnn(-c2ccccc2)c(=O)c1Cl | inactive |  |

| SMILES | outcome | AC50 |
| --- | --- | --- |
| CC1(C)C(C(=O)OC(C#N)c2cccc(Oc3ccccc3)c2)C1(C)C (stereo not drawn) |  | 50 µM (active) |
| CC(C)N1C(=O)c2ccccc2NS1(=O)=O | inactive |  |
| CC(C)Nc1nc(Cl)nc(NC(C)C)n1 | inactive |  |
| O=C1C2CC=CCC2C(=O)N1SC(Cl)(Cl)Cl (stereo not drawn) |  | 17.2 µM (active) |
| CCCCOCN(C(=O)CCl)c1c(CC)cccc1CC |  | 70.9 µM (active) |
| CCOc1cc(C(C)(C)C)ccc1C1COC(c2c(F)cccc2F)=N1 (stereo not drawn) |  | 19.1 µM (active) |
| COc1cc(Cl)c(OC)cc1Cl | inactive |  |
| CS(=O)(=O)c1cc(C(F)(F)F)ccc1C(=O)c1cnoc1C1CC1 | inactive |  |
| OC(c1ccc(Cl)cc1)(c1ccc(Cl)cc1)C(Cl)(Cl)Cl |  | 13 µM (active) |
| O=C(O)c1c(Cl)ccc2cc(Cl)cnc12 | inactive |  |
| CCCC(=NOCC)C1=C(O)CC(CC(C)SCC)CC1=O (stereo not drawn) | inactive |  |
| CCOC(=O)C(C)OC(=O)c1cc(Oc2ccc(C(F)(F)F)cc2Cl)ccc1[N+](=O)[O-] (stereo not drawn) |  | 50 µM (active) |
| CNC(=O)Oc1cccc2ccccc12 |  | 24.8 µM (active) |
| COC(=O)N(C(=O)N1CO[C@@]2(C(=O)OC)Cc3cc(Cl)ccc3C2=N1)c1ccc(OC(F)(F)F)cc1 |  | 18.5 µM (active) |
| CN=C=S | inactive |  |
| Nc1c(Cl)c(Cl)nc(C(=O)O)c1Cl | inactive |  |
| CN/C(=N\[N+](=O)[O-])NCc1cnc(Cl)s1 | inactive |  |
| CCCN(CC)CC1COC2(CCC(C(C)(C)C)CC2)O1 (stereo not drawn) |  | 77.7 µM (active) |
